Laboratory results reported in paper PMC9838217, “Structure of SALL4 zinc finger domain reveals link between AT-rich DNA binding and Okihiro syndrome”.
Numbering of substitutions follows the chain as printed.

What was measured:
Test in all cases: HT-SELEX; high values mean tight binding
Conditions in all cases: protein: recombinant; vector His6-GST; dsDNA, one strand shown
SALL4 ZFC4 WT (HT-SELEX) = target: T1, SALL4 ZFC4 WT (HT-SELEX) (Mus musculus, UniProt Q8BX22 870-940)
T1 sequence: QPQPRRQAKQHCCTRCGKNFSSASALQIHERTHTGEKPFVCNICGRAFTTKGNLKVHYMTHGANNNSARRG
Procedure, shortened: (§1)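 Purified recombinant mouse SALL4 zinc finger cluster 4 (residues 870–940, 1 µg) was incubated with library DNA (1.5 µg first cycle, 200 ng later) in 100 µl buffer (10 mM Tris–HCl pH 7.5, 50 mM NaCl, poly(dI-dC), DTT) for 10 min at room temperature. Ni2+ bead-captured complexes were washed, PCR-amplified and reselected for up to 6 cycles, in triplicate, then MiSeq-sequenced and scanned for 6-mers. Binding signal is each canonical k-mer's read fraction as fold change versus the initial random library.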

[1] = target: T2, SALL4 ZFC4 R900W (HT-SELEX) (Mus musculus, UniProt Q8BX22 870-940, R900W)
T2 sequence: T1 sequence with R31W
Procedure, shortened: as §1

[2] = target: T3, SALL4 ZFC4 G921D (HT-SELEX) (Mus musculus, UniProt Q8BX22 870-940, G921D)
T3 sequence: T1 sequence with G52D
Procedure, shortened: as §1

Sequence | binding signal (SALL4 ZFC4 WT (HT-SELEX)) [fold-change vs cycle 0] | binding signal [1] [fold-change vs cycle 0] | binding signal [2] [fold-change vs cycle 0]
ACCAAC | 0.731 ± 0.0183 | 0.8162 ± 0.00324 | 0.883 ± 0.0212
AGAGTC | 0.786 ± 0.0201 | 0.925 ± 0.0489 | 0.995 ± 0.0509
GCTTAC | 0.774 ± 0.0137 | 0.852 ± 0.0208 | 0.908 ± 0.0208
AAGTTC | 1.29 ± 0.0532 | 1.44 ± 0.0457 | 1.36 ± 0.0438
CTTTCA | 1.3 ± 0.0524 | 1.47 ± 0.103 | 1.35 ± 0.102
CGACAA | 0.4483 ± 0.00206 | 0.523 ± 0.0149 | 0.653 ± 0.0169
CTCTGC | 0.35 ± 0.0408 | 0.396 ± 0.021 | 0.522 ± 0.0742
TCCGGA | 0.375 ± 0.0195 | 0.451 ± 0.0492 | 0.552 ± 0.107
GAGTGA | 0.906 ± 0.0342 | 1.02 ± 0.0645 | 1.05 ± 0.0602
AGACCG | 0.32 ± 0.0198 | 0.393 ± 0.0317 | 0.525 ± 0.0509
CCAATC | 0.76 ± 0.0281 | 0.854 ± 0.0448 | 0.933 ± 0.0316
CATGTC | 0.763 ± 0.0529 | 0.908 ± 0.0423 | 0.939 ± 0.0158
AGGGTG | 0.486 ± 0.0118 | 0.567 ± 0.0247 | 0.648 ± 0.0341
CACTCG | 0.397 ± 0.0122 | 0.459 ± 0.00566 | 0.562 ± 0.0414
AGACCT | 0.753 ± 0.0476 | 0.917 ± 0.0202 | 0.963 ± 0.0152
ATAAGC | 1.34 ± 0.0651 | 1.21 ± 0.0666 | 1.22 ± 0.0552
ATGCAG | 0.674 ± 0.0311 | 0.754 ± 0.0134 | 0.818 ± 0.0231
TAGTCA | 1.26 ± 0.0279 | 1.4 ± 0.0422 | 1.34 ± 0.0704
GTTTCA | 1.26 ± 0.0534 | 1.32 ± 0.0266 | 1.31 ± 0.0949
AGGAAG | 0.939 ± 0.0254 | 1.172 ± 0.0114 | 1.11 ± 0.034
CCAAGA | 0.78 ± 0.0182 | 0.888 ± 0.03 | 0.931 ± 0.0131
AACCCG | 0.371 ± 0.0321 | 0.432 ± 0.0178 | 0.538 ± 0.0569
AAGATC | 1.25 ± 0.0866 | 1.42 ± 0.0452 | 1.44 ± 0.0439

Sequence | binding signal (SALL4 ZFC4 WT (HT-SELEX)) [fold-change vs cycle 0] | binding signal [1] [fold-change vs cycle 0] | binding signal [2] [fold-change vs cycle 0]
ACGTAT | 1.2 ± 0.0268 | 1.28 ± 0.0492 | 1.23 ± 0.0551
GATAAA | 2.01 ± 0.0629 | 1.92 ± 0.127 | 1.69 ± 0.118
CGTAAG | 0.774 ± 0.0532 | 0.862 ± 0.0372 | 0.905 ± 0.0422
ACGTGG | 0.369 ± 0.00823 | 0.462 ± 0.0221 | 0.54 ± 0.0513
GTGACA | 0.691 ± 0.0164 | 0.813 ± 0.0124 | 0.852 ± 0.0256
ATGTGA | 1.31 ± 0.0395 | 1.44 ± 0.0647 | 1.39 ± 0.0509
CAGTGG | 0.426 ± 0.0423 | 0.497 ± 0.0328 | 0.595 ± 0.0248
AGAGTG | 0.822 ± 0.0341 | 0.925 ± 0.0332 | 0.97 ± 0.0268
CGTTCC | 0.389 ± 0.0208 | 0.468 ± 0.0134 | 0.546 ± 0.0299
CCGTTA | 0.746 ± 0.0254 | 0.832 ± 0.0409 | 0.854 ± 0.0323
ATCACA | 1.39 ± 0.0936 | 1.48 ± 0.0843 | 1.43 ± 0.11
GTAAGA | 1.45 ± 0.0375 | 1.6 ± 0.0704 | 1.42 ± 0.0981
CGTTTC | 0.628 ± 0.029 | 0.738 ± 0.0101 | 0.794 ± 0.021
ATATTG | 2.19 ± 0.214 | 1.8 ± 0.105 | 1.69 ± 0.149
AAAGAC | 1.11 ± 0.0498 | 1.29 ± 0.0526 | 1.26 ± 0.0352
CGATAA | 1.17 ± 0.0894 | 1.19 ± 0.0909 | 1.15 ± 0.0473
AGGACA | 0.769 ± 0.0198 | 0.906 ± 0.0391 | 0.947 ± 0.0205
AGTTGA | 1.26 ± 0.0298 | 1.43 ± 0.0288 | 1.37 ± 0.0654
TACTGA | 1.38 ± 0.119 | 1.53 ± 0.139 | 1.42 ± 0.164
AGACTA | 1.31 ± 0.0607 | 1.47 ± 0.0959 | 1.41 ± 0.0994
AGCTAC | 0.674 ± 0.0463 | 0.7802 ± 0.0018 | 0.874 ± 0.026
AGCTAA | 1.15 ± 0.044 | 1.26 ± 0.0399 | 1.27 ± 0.0601
GATACC | 0.884 ± 0.044 | 0.969 ± 0.034 | 1.04 ± 0.0218

Sequence | binding signal (SALL4 ZFC4 WT (HT-SELEX)) [fold-change vs cycle 0] | binding signal [1] [fold-change vs cycle 0] | binding signal [2] [fold-change vs cycle 0]
CACGTC | 0.427 ± 0.0304 | 0.52 ± 0.0494 | 0.633 ± 0.0372
AGACAT | 1.29 ± 0.0778 | 1.45 ± 0.0615 | 1.37 ± 0.0528
ACAGAC | 0.687 ± 0.0257 | 0.791 ± 0.00124 | 0.865 ± 0.0133
ACTGTC | 0.75 ± 0.0397 | 0.857 ± 0.0177 | 0.901 ± 0.0149
ATGCAA | 1.2 ± 0.113 |  | 1.18 ± 0.0528
ATGGAG | 0.932 ± 0.0365 |  | 1.04 ± 0.0381
AAAACT | 1.7 ± 0.107 |  | 1.57 ± 0.146
AAGCAC | 0.582 ± 0.0244 | 0.678 ± 0.0144 | 0.796 ± 0.0229
ATAGAA | 2.33 ± 0.17 | 2.13 ± 0.133 | 1.83 ± 0.226
GAGGTA | 0.857 ± 0.032 | 0.988 ± 0.0197 | 0.996 ± 0.0208
CAAGGG | 0.487 ± 0.0326 | 0.5882 ± 0.00585 | 0.665 ± 0.033
GGATTA | 1.49 ± 0.0733 | 1.47 ± 0.0516 | 1.38 ± 0.0744
GGAAGA | 0.939 ± 0.0256 |  | 1.12 ± 0.0151
GCATAA | 1.13 ± 0.0858 |  | 1.105 ± 0.0098
GTGTAA | 1.24 ± 0.0525 | 1.37 ± 0.0544 | 1.28 ± 0.0793
ATTTTA | 3.12 ± 0.229 | 2.24 ± 0.131 | 1.98 ± 0.2
ATAGTA | 2.1 ± 0.131 | 2.08 ± 0.149 | 1.83 ± 0.209
ACTCCA | 0.896 ± 0.0264 |  | 1.03 ± 0.0296
ACAAAC | 1.07 ± 0.057 |  | 1.23 ± 0.0372
CATAGA | 1.37 ± 0.0454 |  | 1.34 ± 0.0648
TAAGAA | 2.2 ± 0.0931 |  | 1.87 ± 0.231
ATAGCA | 1.2 ± 0.0655 |  | 1.23 ± 0.0807
AGGATG | 0.903 ± 0.0399 |  | 1.04 ± 0.0274

Sequence | binding signal (SALL4 ZFC4 WT (HT-SELEX)) [fold-change vs cycle 0] | binding signal [1] [fold-change vs cycle 0] | binding signal [2] [fold-change vs cycle 0]
AGTGAA | 1.35 ± 0.0774 | 1.52 ± 0.125 | 1.39 ± 0.134
GAGAGA | 0.898 ± 0.0151 |  | 1.06 ± 0.0177
GTAGTA | 1.29 ± 0.036 | 1.41 ± 0.0747 | 1.33 ± 0.0906
TATAGA | 2.35 ± 0.163 | 2.02 ± 0.132 | 1.81 ± 0.192
TAATGA | 2.15 ± 0.16 | 2.16 ± 0.14 | 1.9 ± 0.22
AATACG | 1.06 ± 0.0521 |  | 1.1 ± 0.0362
CAAATG | 1.063 ± 0.0102 |  | 1.17 ± 0.0276
TCATGA | 1.45 ± 0.0979 | 1.54 ± 0.0952 | 1.49 ± 0.115
GGCAAA | 0.399 ± 0.0111 | 0.457 ± 0.0213 | 0.604 ± 0.0748
AAAATG | 1.68 ± 0.0946 | 1.56 ± 0.0588 | 1.46 ± 0.0958
ACGAAA | 1.04 ± 0.0604 |  | 1.11 ± 0.0388
AAACCA | 1.14 ± 0.0582 | 1.23 ± 0.0362 | 1.24 ± 0.0488
CTCAAA | 1.09 ± 0.0723 |  | 1.2 ± 0.0463
CAACAC | 0.658 ± 0.0239 | 0.8 ± 0.0226 | 0.849 ± 0.0276
ACCAAT | 1.25 ± 0.0373 |  | 1.33 ± 0.0543
CTTGAA | 1.25 ± 0.0309 | 1.42 ± 0.0651 | 1.32 ± 0.0914
AGAAGG | 0.864 ± 0.0399 | 1.05 ± 0.055 | 0.997 ± 0.0501
CAAACG | 0.563 ± 0.00697 | 0.704 ± 0.014 | 0.777 ± 0.055
AAATGG | 1.11 ± 0.029 |  | 1.16 ± 0.0413
ATACCA | 1.39 ± 0.0502 |  | 1.35 ± 0.0639
AAACCT | 1.23 ± 0.0691 |  | 1.34 ± 0.0704
